Consider 7 molecules from PubChem BioAssay (EPA / NIEHS).

The source made the active and inactive calls. The calls were made as follows: active = hit-call score of the fitted dose curve at least 0.9, where 1 is the maximum; inactive = score below 0.9.

Read-out in assay [1]: Human Leukocyte Antigen - DR isotype (HLADR), HLA-DRA (gene 3122)
Kind of assay: BSK_BE3C_HLADR: BioMAP Diversity Plus: BE3C Assay for Human Leukocyte Antigen - DR isotype (HLADR) Biomarker Activity (AID 2283032). To be noted: primary human bronchial epithelial cells; actives raise or lower the signal. Summed up: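 BioMAP BE3C format: human bronchial epithelium, 24 h compound treatment, ELISA detection of HLA-DR, with bidirectional analysis relative to DMSO.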

Read-out in assay [2]: Vascular cell adhesion molecule 1 (VCAM1), VCAM1 (gene 7412)
Kind of assay: BSK_4H_VCAM1: BioMAP Diversity Plus: 4H Assay for Vascular cell adhesion molecule 1 (VCAM1) Biomarker Activity (AID 2283033).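 As to outcome: cell-surface VCAM-1 protein measured by ELISA.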 To be noted: primary human endothelial cells (HUVEC); actives raise or lower the signal. The procedure, abridged:
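In this human endothelial (HUVEC) system, biomarker ELISA was run 24 h after compound addition, and total protein in parallel wells was assessed by SRB at 560 nm; DMSO served as negative control.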

Read-out in assay [3]: Interferon-gamma inducible Protein 10 (IP10), CXCL10 (gene 3627)
Kind of assay: BSK_BE3C_IP10: BioMAP Diversity Plus: BE3C Assay for Interferon-gamma inducible Protein 10 (IP10) Biomarker Activity (AID 2283034). The settings on record: primary human bronchial epithelial cells; actives raise or lower the signal. The procedure, abridged:
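BE3C cells (human bronchial epithelial, primary); 24 h exposure; ELISA for IP-10; DMSO-referenced bidirectional fit.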

Read-out in assay [4]: Monokine induced gamma interferon (MIG), CXCL9 (gene 4283)
Kind of assay: BSK_BE3C_MIG: BioMAP Diversity Plus: BE3C Assay for Monokine induced gamma interferon (MIG) Biomarker Activity (AID 2283035). To be noted: primary human bronchial epithelial cells; actives raise or lower the signal. Summed up:
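Dose cells (human primary bronchial epithelial), incubate 24 h, quantify MIG by ELISA, then fit concentration–response in both directions relative to DMSO control.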

Read-out in assay [5]: Transforming growth factor beta 1 (TGFb1), TGFB1 (gene 7040)
Kind of assay: BSK_BE3C_TGFb1: BioMAP Diversity Plus: BE3C Assay for Transforming growth factor beta 1 (TGFb1) Biomarker Activity (AID 2283036;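 as to outcome: TGF-b1 protein level measured by ELISA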). To be noted: primary human bronchial epithelial cells; actives raise or lower the signal. The procedure, abridged:
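TGF-b1 measured via ELISA, 24 h after chemical dosing of human bronchial epithelial cells (BE3C). Overt cytotoxicity assessed in parallel by SRB (0.1%, TCA-fixed, 560 nm); analysis bidirectional relative to DMSO.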

Read-out in assay [6]: Plasminogen activator inhibitor-1 (PAI1), SERPINE1 (gene 5054)
Kind of assay: BSK_BE3C_PAI1: BioMAP Diversity Plus: BE3C Assay for Plasminogen activator inhibitor-1 (PAI1) Biomarker Activity (AID 2283037). To be noted: primary human bronchial epithelial cells; actives raise or lower the signal. Summed up: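 In this multiplexed primary-cell system, bronchial epithelial cells receive test chemical and are sampled at 24 h. PAI-1 is read by ELISA, with DMSO serving as negative control for bidirectional fitting.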

Read-out in assay [7]: urokinase plasminogen activator (uPA), PLAU (gene 5328)
Kind of assay: BSK_BE3C_uPA: BioMAP Diversity Plus: BE3C Assay for urokinase plasminogen activator (uPA) Biomarker Activity (AID 2283038).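 As to outcome: uPA protein level quantified by ELISA in cell cultures; uPA read one day after compound addition.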 To be noted: primary human bronchial epithelial cells; actives raise or lower the signal. Summed up: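 ELISA read-out of uPA in human lung primary bronchial epithelial cultures, 24 h post-dosing. Gain or loss of signal fitted bidirectionally relative to DMSO baseline; cytotoxicity checked in parallel cultures via SRB total protein stain.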

Read-out in assay [8]: Urokinase-type plasminogen activator receptor (uPAR), PLAUR (gene 5329)
Kind of assay: BSK_BE3C_uPAR: BioMAP Diversity Plus: BE3C Assay for Urokinase-type plasminogen activator receptor (uPAR) Biomarker Activity (AID 2283039).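 As to outcome: uPAR protein level measured by ELISA on the cells; cells exposed to compound for one day before measurement.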 To be noted: primary human bronchial epithelial cells; actives raise or lower the signal. Summed up:
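Chemically treated human bronchial epithelial cells (lung primary) are assayed for uPAR by ELISA after 24 h, with data fitted in both directions using DMSO as negative control.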

Read-out in assay [9]: Interleukin-6 (IL6), IL6 (gene 3569)
Kind of assay: BSK_CASM3C_IL6: BioMAP Diversity Plus: CASM3C Assay for Interleukin-6 (IL6) Biomarker Activity for (AID 2283040). The settings on record: primary human coronary artery smooth muscle cells; actives raise or lower the signal.

Read-out in assay [10]: Tissue plasminogen activator (tPA), PLAT (gene 5327)
Kind of assay: BSK_BE3C_tPA: BioMAP Diversity Plus: BE3C Assay for Tissue plasminogen activator (tPA) Biomarker Activity (AID 2283041).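 As to outcome: tPA level quantified by ELISA one day after compound addition.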 The settings on record: primary human bronchial epithelial cells; actives raise or lower the signal. Summed up: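 Using human lung primary bronchial epithelial cells, tPA was measured by ELISA 24 h after dosing; data fitted relative to DMSO.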

Read-out in assay [11]: Interleukin-8 (IL8), CXCL8 (gene 3576)
Kind of assay: BSK_CASM3C_IL8: BioMAP Diversity Plus: CASM3C Assay for Interleukin-8 (IL8) Biomarker Activity (AID 2283042).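 Also: IL-8 protein level quantified by ELISA.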 The settings on record: primary human coronary artery smooth muscle cells; actives raise or lower the signal.

Read-out in assay [12]: Human Leukocyte Antigen - DR isotype (HLADR), HLA-DRA (gene 3122)
Kind of assay: BSK_CASM3C_HLADR: BioMAP Diversity Plus: CASM3C Assay for Human Leukocyte Antigen - DR isotype (HLADR) Biomarker Activity (AID 2283043).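 Also: cell-surface HLA-DR protein level quantified by ELISA.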 To be noted: primary human coronary artery smooth muscle cells; actives raise or lower the signal.

Read-out in assay [13]: Macrophage colony-stimulating factor (MCSF), CSF1 (gene 1435)
Kind of assay: BSK_CASM3C_MCSF: BioMAP Diversity Plus: CASM3C Assay for Macrophage colony-stimulating factor (MCSF) Biomarker Activity (AID 2283044).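 Also: M-CSF protein amount quantified by ELISA after 24 h exposure.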 To be noted: primary human coronary artery smooth muscle cells; actives raise or lower the signal.

Read-out in assay [14]: Low-density lipoprotein receptor (LDLR), LDLR (gene 3949)
Kind of assay: BSK_CASM3C_LDLR: BioMAP Diversity Plus: CASM3C Assay for Low-density lipoprotein receptor (LDLR) Biomarker Activity (AID 2283045).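 Also: LDLR protein level on the cell surface quantified by ELISA.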 The settings on record: primary human coronary artery smooth muscle cells; actives raise or lower the signal.

Read-out in assay [15]: Monocyte Chemoattractant Protein-1 (MCP1), CCL2 (gene 6347)
Kind of assay: BSK_CASM3C_MCP1: BioMAP Diversity Plus: CASM3C Assay for Monocyte Chemoattractant Protein-1 (MCP1) Biomarker Activity (AID 2283046).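 Also: MCP-1 level quantified by ELISA 24 h after dosing.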 To be noted: primary human coronary artery smooth muscle cells; actives raise or lower the signal.

Assay [16] is described as follows: BSK_CASM3C_Proliferation: Cell Proliferation Assessment in the BioMAP Diversity Plus: CASM3C Assay (AID 2283047).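 Also: sulforhodamine B total protein stain as relative cell number at 560 nm; sub-confluent cells exposed 48 h before staining; fitted both ways against DMSO so gain or loss of cell number.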 The settings on record: primary human coronary artery smooth muscle cells.
Read-out in assay [17]: Monokine induced gamma interferon (MIG), CXCL9 (gene 4283)
Kind of assay: BSK_CASM3C_MIG: BioMAP Diversity Plus: CASM3C Assay for Monokine induced gamma interferon (MIG) Biomarker Activity (AID 2283048).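 Also: MIG protein level measured by ELISA.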 The settings on record: primary human coronary artery smooth muscle cells; actives raise or lower the signal.

Read-out in assay [18]: serum amyloid A (SAA), SAA1 (gene 6288)
Kind of assay: BSK_CASM3C_SAA: BioMAP Diversity Plus: CASM3C Assay for serum amyloid A (SAA) Biomarker Activity (AID 2283049).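 Also: SAA protein level quantified by ELISA.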 To be noted: primary human coronary artery smooth muscle cells; actives raise or lower the signal.

Assay [19] can be described thus: BSK_CASM3C_SRB: Viability Assessment in the BioMAP Diversity Plus: CASM3C Assay (AID 2283050).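 Also: total protein by SRB staining as cytotoxicity measure in parallel cultures.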 To be noted: primary human coronary artery smooth muscle cells.
Read-out in assay [20]: Thrombomodulin, THBD (gene 7056)
Kind of assay: BSK_CASM3C_Thrombomodulin: BioMAP Diversity Plus: CASM3C Assay for Thrombomodulin Biomarker Activity (AID 2283051).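 Also: thrombomodulin protein level measured by ELISA 24 h after dosing.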 The settings on record: primary human coronary artery smooth muscle cells; actives raise or lower the signal.

Take `O=Cc1ccco1`: the outcome in assay [1], in [2], in assay [3], in assay [4], in assay [5] and in assay [6] was inactive. Further, the outcome in [7], in assay [8], in [9], in [10], in [11] and in [12] was inactive. Further, the result in assay [13], in assay [14], in assay [15], in [16], in assay [17] and in assay [18] was inactive. For the same molecule, the outcome in assay [19] and in assay [20] was inactive.

In the case of `CC(C)(C)OOC(C)(C)CCC(C)(C)OOC(C)(C)C`, the outcome in [1], in assay [2], in [3], in assay [5], in assay [7] and in [8] was inactive. Moreover, the result in [9], in [10], in assay [11], in [12], in [13] and in assay [14] was inactive. Also, the outcome in assay [15], in assay [16], in assay [17], in [18], in assay [19] and in [20] was inactive.

Regarding `O=C(O)C1C2CCC(O2)C1C(=O)O` (stereo not given), the outcome in assay [1], in assay [3], in assay [4], in assay [6], in assay [7] and in [8] was inactive. Moreover, the outcome in assay [9], in [11], in [14], in [17], in assay [18] and in assay [19] was inactive. For the same molecule, the outcome in assay [20] was inactive. Further, the concentration at half-maximal activity (AC50) is 12.1 µM (active) in assay [2]; 18.6 µM (active) in assay [5]; 18.6 µM (active) in [10]; 4.92 µM (active) in [12]; 21.8 µM (active) in assay [15].

Take `CO[C@@H]1[C@H](OC(=O)NC(=O)CCl)CC[C@]2(CO2)[C@H]1[C@@]1(C)O[C@@H]1CC=C(C)C`: the half-maximal activity concentration (AC50) in [1] is 7.85 µM (active); in assay [2] it was 6.62 µM (active); in [3] it was 9.12 µM (active); in [8] it was 5.83 µM (active); in assay [10] it was 7.73 µM (active); in assay [12], 8.37 µM (active). The AC50 in assay [16] is 1.99 µM (active). Moreover, the outcome in [7], in assay [9], in assay [11], in [13], in [14] and in assay [15] was inactive. Moreover, the outcome in [17], in [18], in [19] and in assay [20] was inactive.

For `CS(=O)(=O)NC(=O)c1cc(Oc2ccc(C(F)(F)F)cc2Cl)ccc1[N+](=O)[O-]`, the result in [1], in assay [2], in [3], in [4], in assay [7] and in assay [8] was inactive. For the same molecule, the outcome in [9], in assay [10], in assay [11], in assay [13], in [14] and in [15] was inactive. Further, the outcome in [16], in [17], in [18], in assay [19] and in assay [20] was inactive. Also, the AC50 in [12] was 20 µM (active).

For `CCC12COCN1COC2`, the outcome in [1], in assay [2], in assay [3], in [4], in [5] and in assay [6] was inactive. For the same molecule, the outcome in assay [7], in assay [8], in [9], in assay [10], in assay [11] and in assay [12] was inactive. Moreover, the outcome in [13], in assay [14], in [15], in assay [17], in assay [18] and in assay [19] was inactive. Moreover, the outcome in assay [20] was inactive. Also, the AC50 in assay [16] was 4.32 µM (active).

Consider `[Cl-].[Cl-].[Hg+2]`, for which the concentration at half-maximal activity (AC50) in [1] was 30.2 µM (active); in assay [2] it was 29.7 µM (active); in assay [3], 34.9 µM (active); in assay [5], 30.9 µM (active); in [6] it was 30.9 µM (active); in assay [7], 31.6 µM (active). Further, the AC50 was 31.5 µM (active) in assay [8]; 31.9 µM (active) in assay [9]; 31.8 µM (active) in [10]; 35.5 µM (active) in assay [11]; 25.4 µM (active) in assay [12]; 26.5 µM (active) in assay [13]. Moreover, the AC50 in assay [14] was 34.8 µM (active); in assay [15], 33.5 µM (active); in [16], 29.3 µM (active); in [17], 33.9 µM (active); in assay [18] it was 30.6 µM (active); in [19] it was 36.6 µM (active). In addition, the half-maximal activity concentration (AC50) in [20] is 5.21 µM (active).
